Measured values published in PubChem BioAssay AID1159580 (chemical genetic matrix, 2015).
Screen size: about 5,500 compounds; about 2,000 (36%) were called active. About 18% were inconclusive and are not listed. Cut-off read from the data, not from the text of the source: active = normalized growth mostly below about 0.91 (no sharp cut-off); inconclusive = no clear call, values can overlap the other calls; inactive = mostly above about 0.92. The list shows a part of the results.

Assay: chemical genetic growth profiling, strain panel (AID 1159580);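 note: tested at 20 µM; growth read once vehicle control cultures reached saturation at 30 °C; 1 = growth at the plate median or of vehicle wells; lower values mean less growth of the strain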
Conditions: S. cerevisiae deletion strains, growth OD

Measured: normalized growth

COc1ccc(C2CC(c3ccc(C)cc3C)=NN2C(C)=O)cc1 (stereo unspecified)
inactive: locus YAR019C, strain CDC15, hits give low values 0.997 | locus YBL105C, strain PKC1, hits give low values 0.993 | locus YBR135W, strain CKS1, hits give low values 0.984 | locus YBR136W, strain MEC1, hits give low values 0.981 | locus YBR160W, strain CDC28, hits give low values 0.995 | locus YDL017W, strain CDC7, hits give low values 0.992 | locus YDL028C, strain MPS1, hits give low values 0.984 | locus YDL101C, strain DUN1, hits give low values 0.987 | locus YDL108W, strain KIN28, hits give low values 0.977 | locus YDL132W, strain cdc53, hits give low values 0.994 | locus YDL214C, strain PRR2, hits give low values 0.872 | locus YDR052C, strain DBF4, hits give low values 0.999 | locus YDR054C, strain cdc34, hits give low values 0.983 | locus YDR226W, strain ADK1, hits give low values 0.985 | locus YDR477W, strain SNF1, hits give low values 0.919 | locus YER123W, strain YCK3, hits give low values 0.85 | locus YER133W, strain GLC7, hits give low values 0.911 | locus YFL009W, strain cdc4, hits give low values 0.984 | locus YFL029C, strain CAK1, hits give low values 0.994 | locus YFR003C, strain YPI1, hits give low values 0.988 | locus YFR019W, strain FAB1, hits give low values 0.937 | locus YFR028C, strain CDC14, hits give low values 0.981 | locus YGR040W, strain KSS1, hits give low values 0.89 | locus YGR052W, strain FMP48, hits give low values 0.971 | locus YGR092W, strain DBF2, hits give low values 0.909 | locus YHR030C, strain SLT2, hits give low values 1.04 | locus YHR079C, strain IRE1, hits give low values 0.971 | locus YHR082C, strain KSP1, hits give low values 0.984 | locus YHR205W, strain SCH9, hits give low values 0.931 | locus YIL147C, strain SLN1, hits give low values 0.978 | locus YJL095W, strain BCK1, hits give low values 0.967 | locus YJL128C, strain PBS2, hits give low values 0.907 | locus YJL157C, strain FAR1, hits give low values 0.889 | locus YJR016C, strain ILV3, hits give low values 0.994 | locus YJR066W, strain TOR1 (second series), hits give low values 0.881 | locus YJR066W, strain TOR1, hits give low values 0.978 | locus YKL048C, strain ELM1, hits give low values 0.955 | locus YKL067W, strain YNK1, hits give low values 0.908 | locus YKL101W, strain HSL1, hits give low values 0.905 | locus YKL193C, strain SDS22, hits give low values 0.989 | locus YKL203C, strain TOR2, hits give low values 0.981 | locus YLR113W, strain HOG1, hits give low values 0.868 | locus YLR133W, strain CKI1, hits give low values 0.93 | locus YLR403W, strain SFP1, hits give low values 0.916 | locus YML070W, strain DAK1, hits give low values 0.888 | locus YMR001C, strain CDC5, hits give low values 0.998 | locus YMR205C, strain PFK2 (second series), hits give low values 0.913 | locus YMR277W, strain FCP1, hits give low values 0.986 | locus YNL006W, strain LST8, hits give low values 0.998 | locus YNL020C, strain ARK1, hits give low values 0.914 | locus YNL161W, strain CBK1, hits give low values 0.997 | locus YNL183C, strain NPR1, hits give low values 0.995 | locus YNL207W, strain RIO2, hits give low values 0.991 | locus YNL222W, strain SSU72, hits give low values 0.991 | locus YNL307C, strain MCK1 (second series), hits give low values 0.931 | locus YOL078W, strain AVO1, hits give low values 0.994 | locus YOL136C, strain PFK27, hits give low values 0.887 | locus YOR061W, strain CKA2, hits give low values 0.881 | locus YOR119C, strain RIO1, hits give low values 0.979 | locus YOR231W, strain MKK1, hits give low values 0.927 | locus YOR329C, strain SCD5, hits give low values 0.997 | locus YPL031C, strain PHO85, hits give low values 0.917 | locus YPL153C, strain RAD53, hits give low values 0.905 | locus YPL204W, strain HRR25, hits give low values 0.922 | locus YPL209C, strain IPL1, hits give low values 0.998 | locus YPL256C, strain CLN2, hits give low values 0.975 | locus YPR025C, strain CCL1, hits give low values 0.992 | locus YPR106W, strain ISR1, hits give low values 0.979 | locus YPR111W, strain DBF20, hits give low values 0.977 | strain NNK1, hits give low values 0.97 | strain TSCII, hits give low values 0.995
